# Among all 360,000 compounds or so, about 2,600 (0.72%) were called active. This excerpt belongs to a sample that is enriched for actives. Unmarked numbers belong to inactive results.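 Rule for the calls: active = inhibition above its plate's cutoff, the mean inhibition of sample wells plus 3 SD (cut at about 27% in these data); inactive = the rest.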
# Target: Muscarinic acetylcholine receptor M4 (Homo sapiens) (UniProt P08173)
# Test: CHRM4 blockers of acetylcholine calcium response – CHO cells, Fluo-8 calcium fluorescence, primary screen (AID 624125);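 note: 0% = acetylcholine EC80 with DMSO and 100% = DMSO without agonist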
# Settings: CHO-hM4 cells, ACh EC80, Fluo-8 calcium fluorescence; at 3 µM; hits give high values
# Chain of Muscarinic acetylcholine receptor M4 (Homo sapiens) (P08173 whole entry, looked up): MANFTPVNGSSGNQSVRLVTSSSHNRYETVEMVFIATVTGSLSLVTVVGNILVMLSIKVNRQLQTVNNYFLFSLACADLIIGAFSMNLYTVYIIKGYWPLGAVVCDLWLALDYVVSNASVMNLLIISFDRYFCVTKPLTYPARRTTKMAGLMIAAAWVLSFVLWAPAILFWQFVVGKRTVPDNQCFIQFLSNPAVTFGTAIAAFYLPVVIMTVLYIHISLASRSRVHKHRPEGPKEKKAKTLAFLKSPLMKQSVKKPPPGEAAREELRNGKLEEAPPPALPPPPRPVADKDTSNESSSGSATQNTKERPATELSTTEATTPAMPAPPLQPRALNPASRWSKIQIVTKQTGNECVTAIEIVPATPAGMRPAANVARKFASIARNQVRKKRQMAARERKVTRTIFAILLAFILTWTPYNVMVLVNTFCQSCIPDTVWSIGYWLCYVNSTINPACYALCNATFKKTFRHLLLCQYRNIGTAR
row,Structure (SMILES),inhibition
1,Cc1cccc2c1-c1sc(C(=O)NCCCN3CCc4ccccc4C3)cc1CO2,45.9% (active)
2,COc1ccc(C(=O)O)cc1S(=O)(=O)NCc1cccnc1,-5.56%
3,CCN(CC)CCOC(=O)c1ccc(NC(=O)CNC(=O)c2ccccc2)cc1,-1.05%
4,CC1CN(S(=O)(=O)c2ccccc2)C(C)CN1S(=O)(=O)c1ccccc1 (stereo unspecified),-4.76%
5,O=C(/C=C(O)/C=C/c1ccc(O)cc1)/C=C/c1ccc(O)cc1,41.4% (active)
6,CC(OC(=O)c1ccc(NS(=O)(=O)c2ccc3[nH]c(=O)[nH]c3c2)cc1)C(=O)Nc1cccc(Cl)c1Cl (stereo unspecified),5.91%
7,CC1O[C@@H](OC2C(O)C(C)O[C@H](OC(=O)[C@]34CCC(C)(C)C[C@H]3C3=CCC5[C@@]6(C)CC(O)C(O[C@@H]7OC(CO)C(O)[C@@H](O)[C@@H]7O)[C@@](C)(C(=O)O)C6CC[C@@]5(C)[C@]3(CO)CC4)C2O[C@H]2OC(C)[C@@H](O[C@@H]3OCC(O[C@@H]4OC(CO)C(O)[C@H](O)C4O)[C@@H](O)[C@@H]3O)[C@H](O)C2O)C(O)C(O)C1O (stereo partly specified),4.49%
8,O=C(CN1CCOc2ccccc21)N1CCC(Cc2ccccc2)CC1,-1.37%
9,O=C(CSc1ccc(-c2ccc(-n3cccn3)cc2)nn1)Nc1ccc([N+](=O)[O-])cc1,101% (active)
10,CC(c1ccccn1)N(C)C(=O)c1ccc2nc(Cc3cccc(Cl)c3)oc2c1 (stereo unspecified),0.98%
11,CCNC(=O)C1(C)CCN(Cc2ccc(C(=O)OCC)o2)C1 (stereo unspecified),3.23%
12,CCOC(=O)C1=CN(Cc2ccc(Br)cc2)S(=O)(=O)NC1C (stereo unspecified),-12.5%
13,Cc1cc2cc(CNC(=O)c3cccs3)ccc2[nH]1,-4.44%
14,Cc1ccc(C)c(N2CCN(C(=O)CCc3nc(-c4cccc(C(F)(F)F)c4)no3)CC2)c1,-9.53%
15,CCc1ccccc1NC(=O)NCCN1CCCCC1,4.05%
16,C[C@H]1CN([C@@H](C)CO)C(=O)CCCn2nncc2CO[C@@H]1CN(C)S(=O)(=O)c1cccc(C#N)c1,-12.9%
17,Fc1ccccc1CNC(=S)Nc1ccc(Cl)cc1,4.18%
18,CN(C(=O)CN1C(=O)/C(=C/c2ccc(Cl)cc2)SC1=S)C1CCS(=O)(=O)C1 (stereo unspecified),-3.95%
19,COc1cccc(CNc2nc(NCc3cccs3)nc3ccsc23)c1,48.6% (active)

row,Structure (SMILES),inhibition
1,O=C(NCc1ccccc1)[C@H]1C[C@@H]1[C@H](NP(=O)(c1ccccc1)c1ccccc1)c1ccccc1,-6.36%
2,Cc1cc(=O)oc2c3c(cc(OCC(=O)N[C@H](C(=O)O)c4ccccc4)c12)OC(C)(C)CC3,-5.66%
3,Cc1ccc(S(=O)(=O)/N=C2\C=C(NS(=O)(=O)c3ccc(C)cc3)C(=O)c3ccccc32)cc1,4.16%
4,CN(CCc1ccccn1)C(=O)CCC1CCCN(Cc2ccccc2OC(F)F)C1 (stereo unspecified),31.4% (active)
5,CC1CCc2sc(C(=O)N/N=C/C3CCCCC3)cc2C1 (stereo unspecified),-5.14%
6,COc1ccc(Cl)cc1C=CC=NNC(=O)c1ccncc1,-14.8%
7,CCN1CCN(CC(=O)c2cc(OC)c(OC)c(OC)c2)CC1,3.39%
8,Cc1cc(C)c(S(=O)(=O)c2cc(F)ccc2C)c(=O)[nH]1,1.71%
9,Cc1ccc(C)c(N2CCN(C(=O)Cn3ncn4cccc4c3=O)CC2)c1,-6.41%
10,COc1cc(CN2CCCC(C(=O)c3ccc(SC)cc3)C2)cc(Cl)c1O (stereo unspecified),-23.2%
11,Cc1cccc(CSc2ccc(-c3cccs3)nn2)c1,-4.51%
12,COc1cc(OC)cc(-c2nnc(SCC(=O)Nc3ccc(C(=O)O)cc3)s2)c1,3.22%
13,O=C(CN1CCCCC1)N1c2ccccc2Sc2ccc(C(F)(F)F)cc21,97.5% (active)
14,CCC(C(=O)OCCN(CC)CC)c1ccccc1 (stereo unspecified),54.1% (active)
15,CCCC[C@@H]1CN=C(N)N1CCc1cc(C(F)(F)F)cc(C(F)(F)F)c1,31.9% (active)
16,CCc1cc(C(=O)OC)c(NC(=O)CC2Sc3ccc(C(F)(F)F)cc3NC2=O)s1 (stereo unspecified),0.19%
17,Clc1cc(NC2CCCCC2)ncn1,98.6% (active)
18,CCC(C)[C@H](NC(=O)N1CCn2c1nc1ccccc12)C(=O)NCc1ccc(OC)cc1 (stereo partly specified),-15.9%
19,c1ccc2c(c1)OC1OC2Oc2ccccc21,-7.83%

row,Structure (SMILES),inhibition
1,CC(C)CNC(=S)NC(=O)c1ccc(Cl)cc1,-0.83%
2,NC1=NC(=O)S/C1=C\c1ccc(O)cc1,0.37%
3,CC1Cc2[nH][nH]c(=O)c2C(C2CCCC2)O1 (stereo unspecified),3.85%
4,CC(=O)N1CCCc2cc(S(=O)(=O)N3CCCC(C(=O)N4CCN(c5cccc(Cl)c5)CC4)C3)ccc21 (stereo unspecified),43.8% (active)
5,CCOc1ccc(S(=O)(=O)N(CC(=O)NCC(F)(F)F)Cc2ccco2)cc1,-2.55%
6,CC(C(=O)Nc1ccc(S(=O)(=O)N2CCCC2)cc1)N(C)Cc1ccc(F)cc1 (stereo unspecified),-3.14%
7,CCN1/C(=C\c2ccc3ccccc3[n+]2CC)Sc2cc(C)ccc21,34% (active)
8,CC(=O)c1c(C)[nH]c(C(=O)OCC(=O)Nc2c(C)cccc2C)c1C,4.68%
9,CC1(C(=O)NS(=O)(=O)c2ccccc2Cl)CCN1C(=O)c1cccc(F)c1 (stereo unspecified),3.33%
10,COc1cccc2sc3cc(NCC[C@@H]4CCCN4C)ccc3c(=O)c12,-7.94%
11,CN(CCc1ccccn1)C(=O)c1ccc(OC2CCN(Cc3ccccn3)CC2)cc1,10.3%
12,Cc1cc(C)cc(C(=O)N(CCc2ccccc2)C2=CC3CCC(C2)N3C)c1 (stereo unspecified),2.44%
13,O=C(O)C(=Cc1ccccc1[N+](=O)[O-])c1ccccc1,-15.2%
14,CN(Cc1nc(-c2cnccn2)no1)Cc1n[nH]c2c1CCCCC2,37.3% (active)
15,CC1(c2cccc(Br)c2)NC(=O)N(CC(=O)NCCC2=CCCCC2)C1=O (stereo unspecified),-1.54%
16,CCCCCCn1c(=O)n2n(c1=O)C[C@]1(OC(=O)NCc3ccc(OC)c(OC)c3)CN(S(=O)(=O)c3ccc(C)cc3)C[C@]1(O)C2,-8.79%
17,Cc1ccc(S(=O)(=O)NC[C@H]2O[C@@H](n3cnc4c(N)ncnc43)[C@H](O)[C@@H]2O)s1,-5.46%
18,CCCCCC(O)(CCN1CCCCC1)c1ccccc1 (stereo unspecified),98.9% (active)
